Source: PubChem BioAssay
IDE cell inh: cellular human IDE inhibition; HEK cells, FAbetaB cleavage, fluorescence polarization; inhibition, % at 5.59 µM; 0.41% of 320,000 active;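 active = percent inhibition above the average of all tested compounds plus 3 SD, set per screening campaign, cut at about 16% in these data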;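 also: IDE supplied by intact live HEK cells; FP after avidin binding of uncleaved biotin substrate so inhibition keeps polarization high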
ANO1 activ: mouse TMEM16A channel activation, primary screen; HEK293 TMEM16A/YFP-H148Q/I152L, iodide quench fluorescence; hits give low values; AID 623877; Q8BHY3; 0.3% of 340,000 active; B-score at 10 µM;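 active = fluorescence-ratio B-score plate-corrected deviation score at least 3 library SD below zero, with starting fluorescence score within 5 deviations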;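 also: channel opened by trigger with iodide after compound preincubation; score built on the fluorescence ratio of max minus min over baseline; more negative score means more quench and so TMEM16A activation or potentiation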
TMEM16A inh: inhibitors of mouse TMEM16A calcium-activated chloride channel; Q8BHY3; HEK293 TMEM16A/YFP iodide influx fluorescence, ionomycin; normalized B-score (activity score, 25-100; higher = stronger inhibition) at 10 µM; 1.2% of 310,000 active;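 active = ratio plate-corrected score three or more library SD toward inhibition, starting fluorescence score within five deviations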;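 also: score derived from kinetic fluorescence span divided by baseline fluorescence per well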
CHT inh: inhibits the human high affinity choline transporter; 0.86% of 310,000 active; Q9GZV3; B-score at 10 µM; CHT-expressing cells, membrane potential dye, choline response; hits give low values;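 active = B-score over 3 SD under the library average, and starting fluorescence ratio not unusually high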;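 also: choline stimulus applied at its EC90 after an EC20 pre-addition; B-score computed on integrated fluorescence ratio after choline addition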
IDE act: IDE (human) activation, cell-based. 0.073% of 340,000 active. activation, % at 5.96 µM. HEK cells, FAbeta-B cleavage, fluorescence polarization; 0% vehicle, 100% cell-free pure enzyme wells;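 active = activation above the mean of all tested compounds plus 3 SD, set per screening campaign, cut at about 17% in these data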
CHT PAM: allosteric activators of human choline transporter CHT; Q9GZV3; CHT-expressing cells, membrane potential dye, choline EC20; hits give high values; LV-AA mutant CHT in HEK293 cells; B-score at 10 µM; 0.49% of 310,000 active;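 active = initial fluorescence not abnormally high and integrated response B-score, plate-corrected, over 3 SD above library mean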
CHT act confirm: human CHT activation, confirmatory screen; shares compounds with CHT PAM; CHT-expressing cells, membrane potential dye fluorescence (FDSS); % of choline EC20–EC90 response window; HEK293 expressing CHT LV-AA mutant; choline added at its EC20; activation, % at 10 µM; 91% of 2,500 active;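 active = primary screen active, with duplicate mean activation above negative control mean plus 3 SD, cut at about 11% in these data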
HEK293 MP dye: counter-screen for CHT activators: effect in parental HEK293 cells. ratio readout change at 10 µM, hits read low. membrane potential dye fluorescence (FDSS); measured after EC20 choline addition. 62% of 2,500 active. shares compounds with CHT PAM. AID 623908;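 active = duplicate-averaged ratio beyond 3 SD from buffer wells, up or down, though filed actives are nearly all decreases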
TMEM16A reconf: reconfirmed blocker of mouse TMEM16A calcium-activated chloride channel | shares compounds with TMEM16A inh | HEK293 TMEM16A/YFP-H148Q, iodide quench fluorescence; ionomycin added to raise cell calcium | inhibition, % at 10 µM | 39% of 2,300 active | AID 652189;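 active = mean duplicate percent inhibition, scaled so buffer wells are 0 and the reference blocker 100, over three buffer SD above buffer mean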
TMEM16A Ca cntr: counter-screen for TMEM16A inhibitors: effect on calcium mobilization. shares compounds with TMEM16A inh. TMEM16A/YFP HEK293, Fluo4 calcium mobilization. calcium response (% of ionomycin), % at 10 µM. 2% of 2,300 active;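 active = duplicate-averaged calcium signal over 20% of the ionomycin maximum, relative to buffer baseline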;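 also: each well's signal is peak minus trough fluorescence divided by its pre-addition baseline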
Parental YFP cnt: counter-screen for TMEM16A inhibitors: effect in parental YFP-HEK293 cells | shares compounds with TMEM16A inh | iodide YFP quench, ionomycin | YFP ratio F(max-min)/F0 at 10 µM | 2,300 tested, under 10 active | AID 652233;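 active = yellow fluorescent protein signal ratio exceeding the buffer control mean by over 5 SD of those controls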;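 also: ratio is mean of duplicate wells from kinetic YFP trace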
ClC-1 rat inh: selectivity of TMEM16A inhibitors: inhibition of rat ClC-1 chloride channel. AID 652236. ratio percent, % at 10 µM. shares compounds with TMEM16A inh. 2,300 tested, under 10 active. CHO ClC-1-YFP, iodide influx fluorescence quench; iodide control reads 0, buffer control 100;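 active = duplicate-mean ratio percent above the mean of iodide-only control wells, which defines zero, plus 5 of their SD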;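 also: higher percent means stronger block of ClC-1 iodide influx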
Each line names hits and unclear results; the compound was inactive in the other large screens (follow-up assays come after a bar, where shown). Shown are actives, neighbours in structure and some others; about 2.7% of the full set was active somewhere.

CCOc1ccc(-n2c(O)c(C=Nc3ccc(N(CC)CC)cc3)c(=O)[nH]c2=O)cc1	none | TMEM16A reconf 28% | TMEM16A Ca cntr inactive | Parental YFP cnt inactive | ClC-1 rat inh inactive
CC(C)Sc1nnc(OC(=O)N(C)C)n1-c1ccccc1	none
CN(C)c1cc[n+](CC(O)C[n+]2ccc(N(C)C)cc2)cc1	CHT PAM 7.7 | CHT act confirm 35 | HEK293 MP dye -71
C[C@]12CCC3C(CC[C@H]4[C@@H](O)[C@H](O)CC[C@]34C)C1CCC2=O (stereo partly drawn)	none (no result: IDE cell inh, TMEM16A inh, CHT inh, CHT PAM)
Oc1c(Cl)c(Cl)c(Cl)c(Cl)c1Cl	TMEM16A inh 100 | TMEM16A reconf 17% | TMEM16A Ca cntr inactive | Parental YFP cnt inactive | ClC-1 rat inh inactive
S=C1NC2(CCCCC2)NC12CCCCC2	none
Cc1cc(C)c2c(ccc3cccc[n+]32)c1	CHT PAM 6.3 (no result: IDE act) | CHT act confirm 72 | HEK293 MP dye -55
C=CCn1c(O)c(/C=N/NC(=O)CCCC)c(=O)[nH]c1=S	none
Cc1ccc(N(C)C(=O)Oc2ccc(C(=O)c3ccc(Cl)cc3)cc2)cc1	TMEM16A inh 25 | TMEM16A reconf inactive | TMEM16A Ca cntr inactive | Parental YFP cnt inactive | ClC-1 rat inh inactive
O=c1[nH]c(=S)n(CCC2=CCCCC2)c(O)c1C=NC1CCN(Cc2ccccc2)CC1	TMEM16A inh 100 | TMEM16A reconf inactive | TMEM16A Ca cntr inactive | Parental YFP cnt inactive | ClC-1 rat inh inactive
CN(C)c1nc(-c2ccccc2)[n+](C)s1	none | CHT act confirm 26 | HEK293 MP dye -49
CC[n+]1c(/C=C/C=C/c2ccc(N(C)C)cc2)sc2ccccc21	TMEM16A inh 25 | TMEM16A reconf 40% | TMEM16A Ca cntr inactive | Parental YFP cnt inactive | ClC-1 rat inh inactive
CN(C)c1ccc(/C=C/c2cc[n+](C)c3ccccc23)cc1	none (no result: IDE cell inh, TMEM16A inh, CHT inh, CHT PAM)
CCN(CC)c1ccc(N=Cc2c(O)n(-c3ccccc3)c(=O)[nH]c2=O)cc1	none | TMEM16A reconf inactive | TMEM16A Ca cntr inactive | Parental YFP cnt inactive | ClC-1 rat inh inactive
COC(=O)C1=C(c2cccc(C#N)c2)C[C@@H]2CC[C@H]1N2C(=O)NC1Cc2ccccc2C1	none (no result: TMEM16A inh, CHT inh, CHT PAM)
CCOc1ccc(-n2c(O)c(C=Nc3ccc(NC(C)=O)cc3)c(=O)[nH]c2=O)cc1	none
COc1ccccc1-n1c(O)c(/C=N/NC(=S)Nc2ccccc2)c(=O)[nH]c1=S	none (no result: IDE act)
COc1ccccc1-n1c(Cc2ccccc2)nc2ccccc2c1=O	none
CCOC(=O)C1CCCN(c2ccc([N+](=O)[O-])c3nonc23)C1 (stereo not drawn)	none (no result: IDE cell inh, TMEM16A inh, CHT inh, CHT PAM)
CCc1ccc2nc(N3CCC(C(=O)N4CCC5(CC4)OCCO5)CC3)sc2c1	TMEM16A inh 100 | TMEM16A reconf inactive | TMEM16A Ca cntr 21% | Parental YFP cnt inactive | ClC-1 rat inh inactive
Cc1ccc2nc(N3CCC(C(=O)N4CCC5(CC4)OCCO5)CC3)sc2c1	none
